KLF5 inhibitor – inhibitors of KLF5 expression; 290,000 tested, 0.23% active; inhibition, % at 5 µM; DLD-1 KLF5 promoter-luciferase reporter, luminescence;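 active means inhibition above a per-plate limit of that plate's mean compound inhibition plus 3 SD, cut at about 60% in these data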;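 further: 0% = DMSO wells and 100% = LY294002 at 200 µM; higher means less KLF5 promoter-driven luciferase light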
APP 5UTR inh – APP translation inhibition; SH-SY5Y APP 5'UTR-luciferase reporter, luminescence; inhibition, % at 2 µM; 190,000 tested, 0.82% active; AID 1285;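 active means inhibition above a set limit, derived from the sample mean plus 3 SD, cut at about 45% in these data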
Ba/F3 V617F tox – reduce viability of Ba/F3 cells dependent on JAK2V617F. inhibition, % at 5.6 µM. Ba/F3 EpoR-JAK2V617F viability, ATP luminescence. 220,000 tested, 1.1% active. AID 1446;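 active means inhibition above the campaign mean plus 3 SD over all tested compounds, cut at about 24% in these data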;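 further: cytokine-independent growth of Ba/F3 cells driven by EpoR plus mutant JAK2; 0% = DMSO-treated cells and 100% = JAK inhibitor I control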
IEC-6 cytotox – kills IEC-6 intestinal cells in KLF5 counter-screen; inhibition, % at 5 µM; IEC-6 cytotoxicity, luminescence viability; AID 1825; 290,000 tested, 0.78% active;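 further: 0% = plate median of test compound wells and 100% = cytotoxic reference compound wells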
BaF3 parental – counter-screen for JAK2V617F inhibitors: parental Ba/F3 viability inhibitors. CellTiter-Glo ATP luminescence. inhibition, % at 5.6 µM. 220,000 tested, 1.1% active;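 active means inhibition above a per-campaign cutoff, the mean inhibition of all tested compounds plus 3 SD, cut at about 27% in these data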;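 further: 0% = DMSO wells and 100% = JAK Inhibitor I control wells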
IEC-6 cytotox cf – confirmation of cytotoxic compounds in rat IEC-6 intestinal epithelial cells. shares compounds with IEC-6 cytotox. IEC-6 rat intestinal epithelial viability, luminescence. inhibition, % at 5 µM. 1,900 tested, 63% active. AID 1907;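 further: 0% = vehicle and 100% = reference cytotoxic drug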
An asterisk follows results filed as active; nt = not tested or not shown. An excerpt weighted towards active compounds, which were near 1.8% of everything screened. Unless noted, no stated cut-off is given here; in the data, active means inhibition above about 22%; inactive means the rest.

SMILES | KLF5 inhibitor | APP 5UTR inh | Ba/F3 V617F tox | IEC-6 cytotox | BaF3 parental | IEC-6 cytotox cf
N/C(=N\OC(=O)c1ccccc1Cl)c1ccccn1 | -23 | -123 | 11 | 11 | 15 | nt
COc1cc(-c2noc(C)c2C#Cc2ccc(N)cc2)cc(OC)c1OC | 56 | nt | nt | 87* | nt | 64*
CCOc1ccc2nc(COC(=O)c3ccncc3)c(C(=O)c3ccccc3)[n+]([O-])c2c1 | -27 | nt | -4 | -2 | 1 | nt
O=C(Nc1ccc(Br)cn1)c1ccc(Br)s1 | -106 | nt | nt | 28* | nt | 2
S=C(NCCN1CCOCC1)N/N=C/c1cccs1 | -45 | nt | nt | 30* | nt | -15
Cc1cccc(OCCN2C(=O)C(=O)c3cc(C)ccc32)c1 | -26 | 93* | 86* | 79* | 84* | 56*
COc1ccc(C(=O)N/N=C\c2ccc(OC)c(COc3ccccc3Br)c2)c(OC)c1 | -29 | nt | nt | 22* | nt | 9
COc1cc2ccccc2cc1C(=O)N/N=C/c1ccc2c(c1)OCO2 | 35 | nt | nt | 37* | nt | 25*
CSc1nnc(CCCCCCCCc2nnc(SC)o2)o1 | -12 | nt | 0 | -5 | 2 | nt
Cc1cccc2nc(-c3ccco3)c(Nc3ccccc3)n12 | -6 | -5 | 0 | -1 | 0 | nt
O=C(/C=C/c1ccccc1)Nc1ccc(Br)cn1 | -66 | 63* | 9 | 26* | 5 | 56*
COc1cc2c(cc1OC)C(C)N(C(=O)Nc1ccccc1)CC2 (stereo unspecified) | 60 | nt | nt | 63* | nt | 50*
CC(=O)Oc1ccc2oc(=O)c3c(c2c1)CCCN3C(=O)CN1CCN(c2ncccn2)CC1 | -3 | 9 | -2 | -3 | 5 | nt
Cc1ccc(OCC(O)Cn2c(=N)n(Cc3ccccc3)c3ccccc32)cc1 (stereo unspecified) | -14 | 8 | 3 | 9 | 9 | nt
Cc1ccc2ccc3ccc(C)nc3c2n1 | 51 | nt | nt | 91* | nt | 37*
Cc1ccc(Nc2nnc(SCC(=O)NCCN3C(=O)CSC3=O)s2)cc1C | -18 | -26 | 7 | 4 | 8 | nt
COc1ccc(C(=O)NN)cc1 | -13 | nt | -2 | 4 | 0 | nt
O=C(N/N=C/c1c(-c2ccccc2)[nH]c2ccccc12)c1cccnc1 | 13 | -32 | 64* | 58* | 55* | 23*
COc1ccc(C(=O)NCc2nnc(SCC(=O)Nc3nc4ccccc4s3)o2)cc1 | -31 | 3 | 3 | 64* | 6 | -7
CCCN1CCC(=NNc2ccc(S(N)(=O)=O)cc2[N+](=O)[O-])CC1 | 3 | -7 | 3 | -8 | 7 | nt
O=C(Nc1ccc(Oc2ccccc2)nc1)C1CCCCN1Cc1ccco1 (stereo unspecified) | 50 | nt | nt | 60* | nt | 39*
CCc1cccc(NC(=S)Nc2cccc3ccccc23)c1 | -48 | nt | nt | 29* | nt | 14
Cc1cccc(C)c1OCC(O)CNC(C)c1ccccc1 (stereo unspecified) | 16 | nt | nt | 39* | nt | 18
Cc1ccc(-c2nc(Nc3cccc(O)c3)c3ccccc3n2)cc1 | -25 | nt | nt | -2 | nt | nt
COc1cc(N)ccc1NC(=O)c1cc2ccccc2o1 | -144 | nt | nt | -4 | nt | nt
SMILES | KLF5 inhibitor | APP 5UTR inh | Ba/F3 V617F tox | IEC-6 cytotox | BaF3 parental | IEC-6 cytotox cf
CC1CC(C)(C)Nc2ccc(N=O)cc21 (stereo unspecified) | -62 | 65* | 97* | 24* | 93* | 21
Clc1cccc2c1Sc1ccccc1CC2N1CCNCC1 (stereo unspecified) | 1 | 2 | 6 | 23* | 8 | 9
CCOc1ccc(NC(=S)Nc2ccc(OCC)cc2)cc1 | -28 | 0 | -3 | -6 | 6 | nt
Cc1ccc(S(=O)(=O)N(C)C)cc1NC(=S)Nc1cccc2ccccc12 | -9 | nt | nt | 62* | nt | 4
CCc1nnc(NC(=O)c2cc(Cl)ccn2)s1 | -87 | nt | nt | 31* | nt | 18
CCOC(=O)c1[nH]c(C)c(C(=O)Nc2ccccc2F)c1C | 5 | 62* | 68* | 47* | 62* | 46*
CC(Oc1ccc(Br)cc1)C(=O)Nc1nc(-c2ccccn2)cs1 (stereo unspecified) | 21 | nt | nt | 50* | nt | 24*
O=C(O)c1[nH]c2ccc([N+](=O)[O-])cc2c1-c1ccccc1 | 5 | nt | -3 | -1 | 1 | nt
CC(N=C1CC(C)(C)CC(=O)/C1=C(/O)CCCN1C(=O)c2ccccc2C1=O)C(=O)O (stereo unspecified) | -35 | -5 | -2 | -7 | 2 | nt
O=C(Nc1nc2ccccc2[nH]1)C1CC1 | -10 | -10 | 18 | 33* | 50* | 17
CC1CC(C)CN(CCCNC(=O)c2ccc3nc(N4CCCCC4)sc3c2)C1 (stereo unspecified) | -114 | nt | nt | 27* | nt | 2
O=S(=O)(Nc1ccccc1)c1ccc(-c2cnc(C3CC3)o2)cc1 | 39 | nt | nt | 42* | nt | 33*
O=[N+]([O-])c1cccc(C=Nc2cccc3ccccc23)c1O | -39 | nt | nt | 32* | nt | 12
CCc1ccc(-c2nnn(CCC#N)n2)cc1 | -4 | -26 | -3 | -2 | 1 | nt
Clc1cccc(CN2CCCCCC2)c1 | -2 | nt | nt | -1 | nt | nt
CN(C)N1C(N)=C(C#N)C(c2ccccc2F)C2=C1CC(C)(C)CC2=O (stereo unspecified) | 5 | nt | nt | 0 | nt | nt
CCc1ccc(-n2cc(-c3ccc(F)cc3)[n+]3c2SCCC3)cc1 | -3 | 4 | 83* | 28* | 74* | 26*
COCCn1c(-c2ccccc2Cl)nc2c(c(=O)c3ccccc3n2C)c1=O | -16 | -6 | 2 | 3 | 5 | nt
O=C(Cc1cn2ccsc2n1)OCc1ccccc1 | -14 | -6 | -2 | 35* | -1 | 19
COc1cccc(N=Nc2ccc(O)c3ncccc23)c1 | 27 | nt | nt | 30* | nt | 11
O=C(N/N=C(\c1ccccc1)c1ccccn1)c1ccccc1Cl | 53 | nt | nt | 95* | nt | 58*
O=c1c2oc3ccccc3c2ncn1Cc1ccccc1Cl | -18 | 0 | 2 | 37* | 5 | 26*
COc1ccc(C(=O)N[C@H](C(=O)Nc2nc3ccccc3[nH]2)C(C)C)cc1 | -25 | 77* | 42* | 63* | 61* | 59*
CC(=O)/C(C#N)=C1\NC(=O)C(Cc2ccccc2Cl)S1 (stereo unspecified) | 21 | 4 | 4 | 78* | 5 | 60*
Cc1[nH]c2ccccc2c1C(C[N+](=O)[O-])c1ccco1 (stereo unspecified) | 4 | 14 | 2 | -3 | 7 | nt
SMILES | KLF5 inhibitor | APP 5UTR inh | Ba/F3 V617F tox | IEC-6 cytotox | BaF3 parental | IEC-6 cytotox cf
CCN1CCc2c(sc(NC(=O)c3cc4ccccc4cc3OC)c2C(N)=O)C1 | -20 | nt | nt | 27* | nt | 2
CC(C)c1ccc(N(CC(=O)NCc2ccc(F)cc2)C(=O)c2csnn2)cc1 | -29 | -14 | 3 | 6 | 12 | nt
CCN(CC)C(=O)CSc1nc2c(c(-c3cccnc3)c1C#N)CCCC2 | -1 | 8 | 5 | 0 | 6 | nt
COc1ccc(C2=NN(C(=O)c3cccs3)C(O)(C(F)(F)F)C2)cc1 (stereo unspecified) | -6 | 24 | -1 | 54* | 3 | 41*
COc1ccc(-c2cc(C(=O)N/N=C(\C)c3cccnc3)c3cc(C)ccc3n2)cc1OC | -9 | nt | nt | 34* | nt | 19
Nc1ccn(Cc2cccc(F)c2)n1 | -28 | 0 | 0 | 3 | 1 | nt

Compound activity deposited in PubChem BioAssay by several laboratories.
